# Assay results reported in PubChem BioAssay AID2314 (National Center for Advancing Translational Sciences (NCATS), 2010).
# Several values for one entry are separate records, joined by “and”; a condition that tells them apart may be missing. Equal entries are not always repeated. Out of some 300,000 compounds screened, about 37,000 (12%) were called active. For the sample, actives were picked, then their nearest neighbours and some compounds at random. Unmarked numbers belong to inactive results. Cut-off read from the data, not from the text of the source: active = max response mostly above about 13% (no sharp cut-off); inactive = mostly below about 14%.
# Assay: Cycloheximide Counterscreen for Small Molecule Inhibitors of Shiga Toxin; note: read at 38.3 µM for the half of the compounds with a filed dose; 0% is about no effect
# Conditions: cell reporter, cycloheximide protein synthesis inhibition counterscreen; stronger effect = higher value
row,SMILES,max response
1,O=C(Nc1ccc(Cl)cc1)Nc1ccc(C(=O)N2CCOCC2)cc1,15.1%
2,C=CCC(NCc1ccco1)c1ccc(OC)cc1 (configuration not stated),1.37%
3,O=C(CN1CCN(c2ccc(Cl)cc2)CC1)c1ccccc1,5.7%
4,NC(=O)c1ccc(N2CCOCC2)nc1,3.99%
5,O=C(c1ccc(F)cc1)C1CCN(Cc2cn[nH]c2-c2ccccc2)CC1,-1.57%
6,O=S(=O)(c1cccs1)N1CCc2ccccc2C1,-2.33%
7,COc1ccc(NC(=O)CS(=O)(=O)c2ccccc2)cc1,26.3% (active)
8,COc1ccc(Nc2nnc(C)c3ccccc23)cc1,29.8% (active)
9,O=C(Nc1ccc(Cl)cc1)Nc1nnc(/C=C/c2ccccc2)s1,6.47%
10,COC1=C/C(=C/c2c(N)n3nc(CC(=O)N4CCOCC4)sc3nc2=O)C=CC1=O,21.2%
11,CN1CCN(/N=C2/C(=O)Nc3ccc([N+](=O)[O-])cc32)CC1,9.26%
12,Cc1nc(Cl)cc(N/N=C/c2ccccc2)n1,9.02% (active)
13,Cc1c2cnn(CC(=O)NCCCN3CC(C)CC(C)C3)c(=O)c2c(C)n1Cc1ccc(Cl)cc1 (configuration not stated),-5.34%
14,O=C(c1ccc2c(c1)OCO2)N1CCNc2ccccc2C1,3.63%
15,O=C(Nc1ccc(F)cc1)N1CCN(c2ccc(F)cc2)CC1,1.7%
16,COc1ccc(CN2CCN(Cc3ccc(OC)c(OC)c3OC)CC2)cc1,-4.12%
17,COc1ccc2nc(Nc3nc(-c4cc5ccccc5oc4=O)cs3)sc2c1,13.6% (active)
18,CC1(C)CC(N2CCN(C(c3ccccc3)c3ccccc3)CC2)=CC(=[N+]2CCCCC2)C1,-1.68%
19,CCO[C@H]1OC(C(=O)N2CCN(Cc3ccccc3)CC2)=C[C@@H](c2cn(C(C)=O)c3ccccc23)[C@@H]1CCCO,-1.61%
20,CSc1nnc(CNC(=O)c2ccccc2)n1-c1ccc(F)cc1,-2.44%
21,COc1ccc(-c2cc(C(=O)NCCCN3CCOCC3)no2)cc1,2.58%
22,COc1ccc(-c2cc(C(=O)NC(C(=O)O)C(C)C)c(C)o2)cc1OC (configuration not stated),28.2% (active)
23,CCN(CC)Cc1cc(C(C)=O)ccc1O,-3.77%

row,SMILES,max response
1,O=P(O)(CN1CCCCCC1)C1Cc2ccccc2C1,-0.763%
2,CCc1ccc(NC(=O)Cn2nnc(C(=O)NCc3ccc(OC)cc3)c2N)cc1,-3.14%
3,O=C(NCCc1c[nH]c2ccccc12)C(=O)NCC1CCCO1 (configuration not stated),-2.43%
4,CCOc1ccc(OCC)c(NC(=O)CCS(=O)(=O)c2ccc(C)cc2)c1,-3.4%
5,O=C(Nc1ccccc1Cl)NC1(C(=O)N2CCOCC2)CCCCC1,-1.76%
6,CC(C)C[C@@H](N)c1nnc(SCC(=O)c2ccc(Cl)cc2)o1,-2.64%
7,COc1ccc(C(=O)COC(=O)COc2ccc(C)c(C)c2)cc1,-1.99%
8,O=c1c2cc(Br)ccc2nc(-c2cccc(Cl)c2)n1O,-6.07%
9,CSc1nnc(-c2ccc(C(F)(F)F)cn2)o1,15.3% (active)
10,FC(F)Oc1ccccc1C1CC(c2ccc(Br)s2)Nc2ncnn21 (configuration not stated),-4.82%
11,CCOCCCNC(=O)c1ccc(CS(=O)(=O)c2cccc(C(F)(F)F)c2)o1,-3%
12,COc1cccc(Oc2ccc(N)cc2)c1,19.4% (active)
13,COc1cc(NS(=O)(=O)c2ccc3ccccc3c2)c2ncccc2c1,-1.06% and -1.79%
14,COc1cccc2c(C)c(C(=O)O)[nH]c12,33.1% (active)
15,CN(C)/C=C(/C(=O)c1ccccc1)S(=O)(=O)c1ccc(Cl)cc1,9.87%
16,O=C(c1ccco1)N1CCN(C(=O)C2CC(c3ccc(F)cc3)=NO2)CC1 (configuration not stated),-6.02%
17,Cc1c(CCC(=O)O)c(=O)oc2c(C)c(OCc3ccccc3Cl)ccc12,1.9%
18,COc1cc2nc(Cl)nc(NCCO)c2cc1OC,-1.72%
19,COc1ccccc1N=C(C)C1=C(O)COC1=O,-3.1%
20,COc1ccc(Nc2nc(NCc3ccco3)nc(N/N=C/c3ccccc3Cl)n2)cc1,16.9% (active)
21,Cc1cccc(Nc2nc(-c3ccccc3)cs2)n1,56.2% (active)
22,COc1ccc(NS(=O)(=O)c2cc(NC(=O)CC(=O)c3ccc([N+](=O)[O-])cc3)ccc2C)cc1,-3.18%
23,CCOc1ccc(C2NC(=S)NC3=C2CCc2ccccc23)cc1 (configuration not stated),54.2% (active)

row,SMILES,max response
1,CC(C)(C)Nc1c(N)c(=O)oc2ccccc12,-1.31%
2,CN(C(=O)COc1nnc(-c2cccs2)c(-c2cccs2)n1)c1ccccc1,0.449%
3,COCCCN1C(=O)c2ccc(C(=O)OCC(=O)NCc3ccccc3OC)cc2C1=O,-6.08%
4,O=C(Cc1ccccc1)NC(=S)Nc1ccc(N2CCCCC2)cc1,20.2%
5,CC1CCc2sc3nc(N4CCN(CCO)CC4)n4ncnc4c3c2C1 (configuration not stated),22.8% (active)
6,COC(=O)C(C)C1Sc2ccccc2NC1=O (configuration not stated),-1.04%
7,COC(=O)c1ccc(NC(=S)NN2CCOCC2)cc1,20.6% (active)
8,Cc1ccc(C)c(NS(=O)(=O)c2c(C)[nH]c(C)c2C(=O)N2CCCCC2)c1,-4.94%
9,O=C(NCC(=O)N1CCN(c2ncc(C(F)(F)F)cc2Cl)CC1)c1ccc(Br)o1,-1.14%
10,CCOc1ccc(NC(=O)Nc2cc(C)on2)cc1,43.6% (active)
11,COc1ccc(CCNC(=O)CN(C)S(=O)(=O)c2ccc3nc(C)sc3c2)cc1OC,-1.23%
12,c1ccc(-c2cc3c(NCC4COc5ccccc5O4)ncnc3s2)cc1 (configuration not stated),9.76%
13,COc1ccc(NC(=O)CN2C(=O)CSc3ccc(S(=O)(=O)N4CCC(C)CC4)cc32)cc1,9.42%
14,CC(=O)N1c2ccc(S(=O)(=O)N3CCC(C(=O)N4CCN(c5ccccc5)CC4)CC3)cc2CC1C (configuration not stated),-2.01%
15,COc1ccc(NC(=O)c2cccc3c2C(=O)N(CC2CCCO2)C3)cc1OC (configuration not stated),1.17%
16,Cc1ccccc1OCC(=O)Nc1nc(C)c(C(=O)N(C)C)s1,7.85%
17,Cc1ccc2c(c1)N(CC(=O)N(Cc1ccccn1)Cc1ccco1)C(=O)C(C(C)C)O2 (configuration not stated),8.51%
18,CC(C)CC(O)C1CCN(C(=O)CCc2nnc(-c3ccc4c(c3)OCO4)o2)CC1 (configuration not stated),13.8%
19,C=CCn1c(SCn2nnc3ccccc3c2=O)nnc1-c1ccc(Cl)cc1,8.6%
20,O=C(C(=O)N1CCc2ccccc2C1)c1c[nH]c2ccccc12,10.7%
21,CC1CC(C)CN(C(=O)CCNC(=O)Cn2cnc3ccccc3c2=O)C1 (configuration not stated),-4.79%
22,Cc1ccc(C(=O)N2CCCCCC2)cc1Br,10.4%
23,COc1ccccc1-c1cc(C(=O)N2CCCCC2)no1,59.2% (active)

row,SMILES,max response
1,COc1ccc(/C=C2\SC(=S)N(CC(=O)NNC(=O)c3ccncc3)C2=O)cc1,5.86%
2,CC(C)OC(=O)CN1CCN(c2ccc(Cl)cc2)CC1,-1.75%
3,O=C(Nc1cccc(C(=O)N2CCCC2)c1)c1ccccc1,-1.45%
4,FC(F)(F)c1nc(-c2ccccc2)ncc1-c1nnnn1-c1ccccc1,-1.17%
5,Cc1oc2cc(Br)c(O)c(Br)c2c1C(=O)c1ccccc1,13.7%
6,CSc1ccc(C#N)cc1NC(=O)c1ccc(Cl)cc1,6.79%
7,CC1CCN(C2=NC(=O)/C(=C/c3cn[nH]c3-c3ccccc3)S2)CC1,20.1%
8,CC(=O)n1cc([C@@H]2C=C(C(=O)N3CCN(Cc4ccc5c(c4)OCO5)CC3)O[C@H](OCc3ccc(CO)cc3)C2)c2ccccc21,0.854%
9,O=C(c1cc(-c2cccs2)on1)N1CCCCC1,50.6% (active)
10,Cc1sc2ncn(CC(=O)NCCCC(=O)NCc3ccc(F)cc3)c(=O)c2c1C,-1.09%
11,O=C(CSc1nnc(CNC(=O)c2ccc(F)cc2)o1)Nc1ccc2c(c1)OCO2,-1.02%
12,COc1ccc(Nc2cc(=O)oc3ccccc23)cc1,-1.7%
13,O=C(COc1ccccc1)N1CCc2ccccc2C1,28.7% (active)
14,CC(C)(C)NCc1cc(Br)ccc1OC1CCCC1,-4.63%
15,O=C(/C=C/c1ccc(Cl)cc1)Nc1ccc(S(=O)(=O)Nc2ncccn2)cc1,5.75%
16,CSCC[C@H](NC(=O)OC(C)(C)C)C(=O)N/N=C/c1cc2ccc(C)cc2nc1Cl,-2.35%
17,Cc1cccc(N(C(=O)c2csnn2)C(C(=O)NCc2ccccc2)c2ccncc2)c1 (configuration not stated),-3.2%
18,COc1ccccc1NC(=O)CCC(=O)OC(C)C(=O)c1ccccc1 (configuration not stated),-2.18%
19,Nc1nc(Nc2ccccc2F)nc(NC2CCCCC2)c1[N+](=O)[O-],-1.02%
20,CS(=O)(=O)c1ccc2nc(NC(=O)c3ccc(N4CCCC4=O)cc3)sc2c1,-2.38%
21,CC(C)n1c(O)c(N=Nc2ccccn2)c2ccccc21,4.74%
22,Cc1ccc(CNC(=O)C2CCCN2S(=O)(=O)c2ccc3c(c2)C(C)(C)C(=O)N3C)cc1 (configuration not stated),-3.55%
23,CCn1c(CNC(=O)c2cc(OC)c(OC)c(OC)c2)cc2cc(C)ccc21,-0.507%
